# BL2 CD40 inh: inhibitors of CD40-induced NF-kB signaling, primary screen, BL2 cells, luciferase reporter, single point; inhibition, % at 10 µM; CD40L-induced, 4 h; 83,000 tested, 0.94% active;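 active = mean inhibition of at least 50% with a set share of replicates also reaching that level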;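 also: 0% = neutral control wells and 100% = IKK inhibitor VII at 50 µM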
# Active calls of the source: *; i = inactive; + = active, no number; [ ] = dose if it differs, or a comment. The entries come from a sample that favours hits as a whole.
SMILES,BL2 CD40 inh
C[C@@H]1CN(C)C(=O)c2cccnc2O[C@@H]1CN(C)C,0
COc1ccc(S(=O)(=O)N(C)C[C@H]2OCCCC[C@H](C)Oc3ccc(NC(=O)Nc4ccc(F)cc4)cc3C(=O)N([C@H](C)CO)C[C@@H]2C)cc1,4
CCC(=O)N[C@@H]1CC[C@H](CC(=O)NCC2CC2)O[C@@H]1CO,-3
C[C@@H]1CN([C@@H](C)CO)C(=O)Cc2cc(NS(=O)(=O)c3ccc(F)cc3)ccc2O[C@@H]1CN(C)Cc1ccc(C(F)(F)F)cc1,47*
C[C@H]1CN(C)C(=O)c2cccnc2O[C@@H]1CN(C)C,2
O=C(NC[C@H]1[C@H](c2ccccc2)[C@@H](CO)N1C(=O)C1CCC1)NC1CCCC1,-8[25 µM]
COc1ccccc1NC(=O)N(C)C[C@@H]1OCc2ccccc2-c2c(n(C)c3ccccc23)C(=O)N([C@H](C)CO)C[C@@H]1C,9
Cc1ccc(S(=O)(=O)CCC(=O)N(CCCN2CCOCC2)c2nc3ccccc3s2)cc1,96*
CC(C)[C@@H](C)NC(=O)N(C)C[C@H]1OCc2ccccc2-c2c(n(C)c3ccccc23)C(=O)N([C@H](C)CO)C[C@@H]1C,9
COc1ccc(S(=O)(=O)Nc2ccc3c(c2)C(=O)N([C@@H](C)CO)C[C@@H](C)[C@@H](CN(C)Cc2ccc(C(F)(F)F)cc2)OCCCC[C@H](C)O3)cc1,73*[25 µM]
Cc1cc(C=O)c(C)c2c1[nH]c1ccccc12,10
Cn1cnc(S(=O)(=O)N2CC[C@@H]3[C@H]2c2cc(C4=CCCCC4)ccc2N[C@@H]3CO)c1,-44[25 µM]
CN1CCN(C(=O)C[C@@H]2CC[C@@H]3[C@H](COc4ccc(NC(=O)C5CCC5)cc4C(=O)N3C)O2)CC1,0
Clc1ccc(-c2cnc3n2CCCCC3)cc1,-3
C[C@@H]1CCCCO[C@@H](CN(C)S(=O)(=O)c2ccc(Cl)cc2)[C@H](C)CN([C@@H](C)CO)C(=O)c2cc(NC(=O)CCCN(C)C)ccc2O1,-2
O=C(Nc1cc(F)ccc1F)N1C[C@@H]2[C@H](c3ccccc31)[C@H](CO)N2CC1CCCC1,7[25 µM]
Cn1cccc1/C=N/NC(N)=S,4
O=C(c1ccccn1)N1C[C@H]2[C@@H](c3ccccc31)[C@@H](CO)N2C(=O)C1CC1,0
C[C@@H]1CN([C@@H](C)CO)C(=O)c2c(c3ccccc3n2C)-c2ccccc2CO[C@H]1CN(C)Cc1cccc(C(=O)Nc2ccccc2N)c1,60*[25 µM]
O=C(/C=C/c1ccccc1)CCN1CCOCC1,-7
CCCNC(=O)N1CCC2(CC1)CN(C(=O)CC1CC1)[C@@H](CO)c1c2c2ccc(OC)cc2n1C,-3[25 µM]
CCCCC[C@H](O)/C=C/[C@@H]1[C@@H](C/C=C\CCCC(=O)O)[C@@H](O)C[C@H]1O,-3
CCCC#Cc1ccc2c(c1)[C@@H]1[C@@H](CCN1C(=O)C1CCCCC1)[C@@H](CO)N2,3[25 µM]
COc1cccc(C#Cc2ccc3c(c2)[C@H]2[C@H](CCN2S(=O)(=O)c2ccc(C)cc2)[C@@H](CO)N3)c1,17[25 µM]
Cc1nc2ccccn2c(=O)c1CCN1CCC(C(=O)c2ccc(F)cc2)CC1,5
SMILES,BL2 CD40 inh
N#C[C@@H]1[C@@H](c2ccc(C#Cc3ccccc3F)cc2)[C@@H](CO)N1C(=O)C1CCCC1,-21
CC(=O)N1[C@@H]2c3cccc(=O)n3C[C@H]1[C@H](CO)[C@H]2C(=O)NCC1CCCCC1,-4[25 µM]
COc1ccccc1NC(=O)N(C)C[C@H]1OCc2ccccc2-c2c(n(C)c3ccccc23)C(=O)N([C@@H](C)CO)C[C@@H]1C,8
CC(C)NC(=O)N(C)C[C@@H]1Oc2c(NS(C)(=O)=O)cccc2C(=O)N(C)C[C@@H]1C,2
O=C(Nc1ccc(F)cc1)N1C[C@@H]2[C@H](c3ccccc31)[C@H](CO)N2Cc1cocn1,-14[25 µM]
CC(C)NC(=O)N1[C@H](C#N)[C@H](c2ccc(C#CC3CCCCC3)cc2)[C@@H]1CO,9
O=C(c1cc(-c2cccs2)on1)N1CCc2ccccc2C1,-18
O=S(=O)(c1ccccc1)N1CC[C@@H]2[C@H](CO)Nc3ccc(C#CC4CCCCC4)cc3[C@@H]21,9[25 µM]
COc1cccc2c1C(=O)c1c(O)c3c(c(O)c1C2=O)C[C@@](O)(C(C)=O)C[C@@H]3OC1CC(N)C(O)C(C)O1 (stereo partly specified),87*[25 µM]
O=C(c1ccc([N+](=O)[O-])o1)N1CCN(c2nc3c(Cl)cccc3s2)CC1,14
COc1ccc2c3c(n(C)c2c1)[C@H](CO)N(C(C)=O)CC31CCN(C(=O)Nc2ccccc2F)CC1,12[25 µM]
O=C(Nc1cccc(F)c1)N1C[C@H]2[C@@H](c3ccccc31)[C@H](CO)N2C(=O)Cc1ccccn1,7[25 µM]
O=[N+]([O-])c1ccc2ncnc(Nc3ccc4c(c3)OCCO4)c2c1,36*
Cc1ccc(NC(=O)CNC(=O)c2cccc(Cl)c2)nc1,66*
COc1ccc2c3c(n(C)c2c1)[C@H](CO)N(C(=O)C1CCOCC1)CC31CCN(C(=O)C2CCOCC2)CC1,1
O=C(COC(=O)c1ccccc1[N+](=O)[O-])NC(=O)c1ccccc1,-41
COc1ccc(CCNC(=O)c2cccc(S(=O)(=O)N3CCCC3)c2)cc1,5
C[C@H]1CN([C@@H](C)CO)C(=O)Cc2cc(NS(=O)(=O)c3ccc(F)cc3)ccc2O[C@H]1CN(C)Cc1ccncc1,-4[25 µM]
Cc1nc2nc(C)n(CCN3CCOCC3)c(=O)c2c(-c2cccc([N+](=O)[O-])c2)c1C(=O)CCCCCCCCCCN1CCC(c2ccccc2)(c2ccccc2)CC1,115*
CCC(=O)N1CC2(CCN(C(=O)Nc3c(C)noc3C)CC2)c2c([nH]c3cc(OC)ccc23)[C@H]1CO,-13[25 µM]
O=C(/C=C/c1cccs1)c1ccc(N2CCOCC2)cc1,54*
COc1ccc(S(=O)(=O)N(Cc2cccnc2)Cc2cc3ccccc3[nH]c2=O)cc1,6
CCOC(=O)C1CCN(C2CCN(Cc3nc(-c4ccccc4)no3)CC2)CC1,4
O=C(C1CCCC1)N1CC(=O)N2[C@H](CO)[C@@H](c3ccc(C#CCc4ccccc4)cc3)[C@@H]2C1,39
COc1ccc2c3c(n(C)c2c1)[C@@H](CO)N(C(=O)C1CCOCC1)CC31CN(C)C1,10[25 µM]
SMILES,BL2 CD40 inh
C[C@H](CO)N1C[C@H](C)[C@@H](CN(C)Cc2ccc(C(=O)O)cc2)Oc2ccc(NS(=O)(=O)c3cccs3)cc2C1=O,0[25 µM]
Cc1cccnc1NC(=O)c1ccc2c(c1)OCCO2,-30
COc1cccc(CNC(=O)C[C@H]2CC[C@H]3[C@H](COc4ccc(NC(=O)c5cccs5)cc4C(=O)N3C)O2)c1,11[25 µM]
Cc1ccc(-n2ccnc(SCC(=O)NCCc3ccccc3)c2=O)cc1F,54*
Cc1[nH]c2ccccc2c1C(c1ccncc1)N1CCC(C)CC1 (stereo unspecified),16
CCOc1ccccc1C=NN1CCCCCC1,7
N#Cc1cccc(-c2ccc3c(c2)[C@@H]2[C@@H](CCN2C(=O)CN2CCOCC2)[C@@H](CO)N3)c1,+[25 µM]
C[C@H]1CN([C@@H](C)CO)C(=O)c2ccccc2-c2ccccc2CO[C@@H]1CN(C)C(=O)Nc1ccc(F)cc1,-8
CC(=O)N(C)C[C@H]1Oc2ccc(NS(C)(=O)=O)cc2CC(=O)N(C)C[C@H]1C,-4
C[C@@H]1CN(C)C(=O)c2cccc(N(C)C)c2O[C@@H]1CN(C)C(=O)OC(C)(C)C,-89
C[C@H]1CCCCO[C@@H](CN(C)Cc2ccncc2)[C@@H](C)CN([C@@H](C)CO)C(=O)c2cc(NS(=O)(=O)c3ccc(Cl)cc3)ccc2O1,11[25 µM]
COc1ccc(C#Cc2ccc3c(c2)[C@@H]2[C@@H](CCN2S(=O)(=O)C2=NC(C)C=N2)[C@H](CO)N3C)cc1 (stereo partly specified),-3[25 µM]
C[C@H](CO)N1C[C@H](C)[C@@H](CN(C)C(=O)Nc2ccc(C(F)(F)F)cc2)OCCCC[C@H](C)Oc2ccc(NC(=O)Nc3ccc4c(c3)OCO4)cc2C1=O,-2
O=C(Nc1ccccc1F)N1CCCCN2[C@H](CO)[C@H](c3ccc(/C=C/c4ccccc4)cc3)[C@H]2C1,89*[25 µM]

# High-throughput results deposited in PubChem BioAssay by Broad Institute.
